Test results: PubChem BioAssay (NCI)
This is part of a sample that, as a whole, favours compounds with a hit. Of some 83,000 tested, about 20% had one in any assay.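 Step 1: grow cells in 96-well plates. Step 2: add test compound at a single concentration. Step 3: incubate 48 h. Step 4: record percent growth.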 A number with no mark means an inactive call. Activity calls are given as the source filed them.

These compounds were tested on HOP-92 NSCLC (assay: NCI-60 one-dose screen, 48 h (100 = growth as untreated, 0 = no growth, -100 = all killed)). Details: 10 µM unless noted.
Experimental: Growth inhibition of the HOP-92 human Non-Small Cell Lung tumor cell line is measured as a screen for anti-cancer activity. Cells are grown in 96 well plates and exposed to the test compound for 48 hours. Compounds are tested at a single concentration, which is 10^-5 M for most compounds. The reported endpoint is percent growth (GI% or GIPRCNT), where numbers from 0 - 100% represent growth inhibition, and numbers from -100% - 0 represent cell death. For example, a value of 40 represents 60% growth inhibition. A value of 0 means no net growth occurred over the course of the experiment. A value of -40 indicates 40% of cells at the beginning of the experiment died by the end of the experiment. A value of -100 means all cells are dead at the end of the experiment.
NCI-60 Human Tumor Cell Lines Screen was performed using the standard one-dose NCI protocol, which is described in more detail at https://dtp.cancer.gov/discovery_development/nci-60/default.htm.
Compounds with GIPRCNT values below 10 were considered active. Activity score was based on GIPRCNT using the following formula: […]
Score is 0 for GIPRCNT values of 100 or above, 50 for GIPRCNT values of 0, and 100 for GIPRCNT values of -100.

Row | SMILES | growth
1 | Cc1cc2cccnc2c2ncccc12 | 44.6%
2 | CN(C)c1ccc(C(C#N)(c2ccccc2)c2ccc(N(C)C)cc2)cc1 | 54.6%
3 | OC(c1cc(C23CC4CC(CC(C4)C2)C3)nc2c(Cl)cc(Cl)cc12)C1CCCCN1 (stereo not given) | -80.7% (active)
4 | O=C(CCl)N1c2ccccc2Sc2c1ccc1ccccc21 | 64.6%
5 | O=[N+]([O-])C=C(c1ccccc1)c1ccccc1 | 63.9%
6 | O=C(c1ccccc1)c1ccc(O)c2ncccc12 | 49.6%
7 | Oc1ccc2ccccc2c1N=Nc1nccs1 | 46.9%
8 | c1ccc2sc(SSN3CC4CCC(CC4)C3)nc2c1 | 110%
9 | CCCCCCCCCCCC[n+]1ccccc1 (tested in a mixture with another compound) | -50.8% (active)
10 | O=C(Cc1ccccc1)C(F)(F)F | 104%
11 | O=[N+]([O-])/C(=C/c1ccccc1)c1ccccc1 | 99.9%
12 | CCc1cccc(CC)c1N1C(=O)C=CC1=O | 56.5%
13 | CC(C)N=C(N)/N=C(\N)Nc1ccc2ccc3ccccc3c2c1 | -68.6% (active)
14 | CCCCOS(=O)(=O)c1ccccc1 | 122%
15 | CC(=O)Nc1ccc(C(=O)CCl)cc1 | 62%
16 | CCCCCCCCCCCCCCCc1ccc(C(=O)C[n+]2ccccc2)cc1 | -87.1% (active)
17 | N#CC(I)CS(=O)(=O)c1ccccc1 (stereo not given) | 94.5%
18 | S=c1[nH]c2cc(Cl)ccc2s1 | 68.4%
19 | CCOC(=O)C1(C)CCCC1N (stereo not given) | -14.2% (active)
20 | CC1(C)N=c2cc3c(cc2N1c1ccc(Cl)cc1)=Nc1ccccc1N3c1ccc(Cl)cc1 | -26.6% (active)

Row | SMILES | growth
21 | COc1ccc(C(Cn2ccnc2)Sc2ccc(Cl)c(Cl)c2)cc1 (stereo not given) | 50.7%
22 | CCCCCCCCCCCCCCCCCC[S+](C)CC (stereo not given) | 27.3%
23 | O=C(C[P+](c1ccccc1)(c1ccccc1)c1ccccc1)c1ccccc1 | 55.9%
24 | O=C(NOC(=O)c1ccccc1)c1ccccc1 | 101%
25 | CN(C)CCN(C)CC(C)(C)C(=O)/C=C/c1ccc(Cl)c(Cl)c1 | -89.4% [100 µM] (active)
26 | COc1ccc2c(c1)c(CC(=O)O)c(C)n2C(=O)c1ccc(Cl)cc1 | 82.8%
27 | CCOC(=O)c1c(C)[nH]c2ccc(O)cc12 | 103%
28 | CC(=O)c1c(O)c(C)c(O)c2c1OC1=CC(=O)C(C(C)=O)C(=O)C12C (stereo not given) | -0.143% (active)
29 | CC(CSc1n[nH]c(=S)s1)c1ccccc1 (stereo not given) | 101%
30 | CC(C)=C1C=C2CC[C@@H]3[C@](C)(CCC[C@@]3(C)C(=O)O)[C@H]2CC1 | 97.2%
31 | CCCCC(CCc1ccc([N+](=O)[O-])cc1)(C(C)=O)C(=O)OCC (stereo not given) | 91.5%
32 | CC(=O)C1Cc2ccccc2C1=O (stereo not given) | 105%
33 | CCC(C)C(N)C(=O)NC(CC(N)=O)C(=O)NC(CC(C)C)C(=O)NC(CCCCN)C(=O)NC(C)C(=O)NC(CC(C)C)C(=O)NC(C)C(=O)NC(C)C(=O)NC(CC(C)C)C(=O)NC(C)C(=O)NC(CCCCN)C(=O)NC(CCCCN)C(=O)NC(C(=O)NC(CC(C)C)C(N)=O)C(C)CC (stereo not given) | 61%
34 | NNc1ccc(Cl)cc1Cl | 55.2%
35 | O=C1/C(=C\c2ccc([N+](=O)[O-])cc2)CS(=O)(=O)C/C1=C/c1ccc([N+](=O)[O-])cc1 | -79.1% (active)
36 | O=C1CSC(=S)N1Cc1cccnc1 | 83.9%
37 | CCCCN(CCCC)CCCCCCCCCCO | 129%
38 | Cc1ccc(/C=C2\CNC/C(=C\c3ccc(C)cc3)C2=O)cc1 | 11%
39 | Nc1nc(N)c2cc(Sc3cccc(C(F)(F)F)c3)ccc2n1 | 28.5%
40 | CCc1oc2ccccc2c1C(=O)c1cc(Br)c(O)c(Br)c1 | 0.0238% (active)
